Activity calls are given as the source filed them. Calls come from the whole dose curve; as a rule, active = well fitted curve in the direction sought with a large enough effect in the repeat runs; inconclusive = weak or mixed curves; inactive = flat fitted curve, though single readings scatter.

The results in this text go back to PubChem BioAssay (Tox21).

One assay can be described thus: qHTS assay to test for compound auto fluorescence at 590 nm (red) in HEK293 cells (AID 720679). Particulars: red autofluorescence 540/590 nm; series mostly up to 91.3 µM. An outline of the steps:
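HEK293 cells (2,000/well, 10% dialyzed FBS) attached 4-5 hr, then dosed with compound or DMSO and incubated overnight at 37C, 5% CO2. Red fluorescence read at 540/590 nm, Rose Bengal sodium as reference fluorophore.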
Background: In qHTS, concentration-response curves come from the screen itself.
Consider `O=C(O)C(F)(F)C(F)(F)C(F)(F)C(F)(F)C(F)(F)C(F)(F)C(F)(F)F`, for which the outcome was inactive.
On the same count and under the same terms, with `CCOP(=S)(OCC)O/N=C(\C#N)c1ccccc1` the entry was “inactive”; with `Nc1ccc(Cl)c(Cl)c1`, “inactive”; with `N#CCCCl`, “inactive”.
Take `O=[N+]([O-])c1cccc2ccccc12`: the result was inactive.
Take `CCN(CC)C(=O)SCc1ccc(Cl)cc1`: the call was inactive.
Turning to `COP(=O)(OC)OC`, the compound was called inactive.
As to `Nc1ccc(-c2ccccc2)cc1`, the compound was called inactive.
Still for that read-out and setting: with `O=[N+]([O-])c1ccc(O)c([N+](=O)[O-])c1` the entry was “inactive”.
Consider `CN(C)C(=O)Nc1ccc(Cl)cc1`, for which the result was inactive.
In the case of `Oc1cc(Cl)ccc1Oc1ccc(Cl)cc1Cl`, the call was inactive.
In the case of `Nc1ccc(Cl)cc1N`, the compound was called inactive.
Same read-out and setting: with `COP(=S)(OC)Oc1cc(Cl)c(Cl)cc1Cl` the entry was “inactive”; with `CC(C)C(=O)OCC(C)(C)C(OC(=O)C(C)C)C(C)C` (stereo unspecified), “inactive”.
Regarding `C#C[C@]1(O)CC[C@H]2[C@@H]3CCC4=CC(=O)CC[C@]4(C)[C@H]3CC[C@@]21C`, the call was inactive.
Still for that read-out and setting: with `NNC(N)=S` the entry was “inactive”.
On to `Oc1c(Cl)c(Cl)c(Cl)c(Cl)c1Cl`, for which the compound was called inactive.
Turning to `CCCCCCOC(=O)c1ccccc1C(=O)OCCCCCC`, the result was inactive.
The same measure, in the same setting: with `Cc1cc(Cl)ccc1OCCCC(=O)O` the entry was “inactive”; with `CC(C)N(C(=O)SCC(Cl)=C(Cl)Cl)C(C)C`, “inactive”.
Take `O=c1oc2ccccc2c(O)c1C(CC(O)c1ccc(-c2ccc(Br)cc2)cc1)c1ccccc1` (stereo unspecified): the call was inactive.
`CCCCC(CC)COC(=O)c1ccc(C(=O)OCC(CC)CCCC)c(C(=O)OCC(CC)CCCC)c1` (stereo unspecified): the outcome was inactive.

A further assay in a line: qHTS assay to test for compound auto fluorescence at 535 nm (green) in HEK293 cells (AID 720680). Particulars: green autofluorescence 485/535 nm; series mostly up to 91.3 µM.
On to `O=C1C=CC(=O)C=C1`, for which the compound was classed as inactive.
With `C=CCc1ccc2c(c1)OCO2`, the call was inactive.
On to `CCCCOCCOP(=O)(OCCOCCCC)OCCOCCCC`, for which the call was inactive.
Consider `N[C@@H](Cc1ccc(N(CCCl)CCCl)cc1)C(=O)O`, for which the compound was called inactive.
Consider `CCC(=O)O[C@H]1CC[C@H]2[C@@H]3CCC4=CC(=O)CC[C@]4(C)[C@H]3CC[C@]12C`, for which the outcome was inactive.
Consider `CCOC(=S)S`, for which the compound was classed as inactive.
On the same count and under the same terms, with `Nn1cnnc1` the entry was “inactive”; with `c1ccc(N=Nc2ccccc2)cc1`, “inactive”.
On to `COc1ccc(C=O)cc1`, for which the result was inactive.
For the compound `ClC1C(Cl)C(Cl)C(Cl)C(Cl)C1Cl` (stereo unspecified), the result was inactive.
For the compound `c1ccc(NNc2ccccc2)cc1`, the call was inactive.
In the case of `C[C@]12CCC(=O)C(O)=C1CC[C@@H]1[C@@H]2CC[C@]2(C)C(=O)CC[C@@H]12`, the outcome was inactive.
As for `CCN(CC)N=O`, the compound was classed as inactive.
With `CCCCN(CCCC)N=O`, the compound was called inactive.
Still for that read-out and setting: as for `C=CCN(CC=C)C(=O)C(Cl)Cl`, the entry is “inactive”; as for `O=C(O)C(F)(F)C(F)(F)C(F)(F)C(F)(F)C(F)(F)C(F)(F)C(F)(F)F`, “inactive”.
Regarding `CCOP(=S)(OCC)O/N=C(\C#N)c1ccccc1`, the compound was called inactive.
Still for that read-out and setting: with `Nc1ccc(Cl)c(Cl)c1` the entry was “inactive”; with `N#CCCCl`, “inactive”; with `O=[N+]([O-])c1cccc2ccccc12`, “inactive”.
As to `CCN(CC)C(=O)SCc1ccc(Cl)cc1`, the outcome was inactive.
With `COP(=O)(OC)OC`, the outcome was inactive.
As for `Nc1ccc(-c2ccccc2)cc1`, the compound was classed as inactive.
Same read-out and setting: as for `O=[N+]([O-])c1ccc(O)c([N+](=O)[O-])c1`, the entry is “inactive”.
With `CN(C)C(=O)Nc1ccc(Cl)cc1`, the compound was called inactive.
As for `Oc1cc(Cl)ccc1Oc1ccc(Cl)cc1Cl`, the compound was called inactive.
Consider `Nc1ccc(Cl)cc1N`, for which the compound was classed as inactive.
In the case of `COP(=S)(OC)Oc1cc(Cl)c(Cl)cc1Cl`, the compound was classed as inactive.
Take `CC(C)C(=O)OCC(C)(C)C(OC(=O)C(C)C)C(C)C` (stereo unspecified): the result was inactive.
`C#C[C@]1(O)CC[C@H]2[C@@H]3CCC4=CC(=O)CC[C@]4(C)[C@H]3CC[C@@]21C`: the compound was called inactive.
Consider `NNC(N)=S`, for which the outcome was inactive.
For `Oc1c(Cl)c(Cl)c(Cl)c(Cl)c1Cl`, the outcome was inactive.
On the same count and under the same terms, as for `CCCCCCOC(=O)c1ccccc1C(=O)OCCCCCC`, the entry is “inactive”; as for `Cc1cc(Cl)ccc1OCCCC(=O)O`, “inactive”.
The same measure, in the same setting: as for `CC(C)N(C(=O)SCC(Cl)=C(Cl)Cl)C(C)C`, the entry is “inactive”; as for `O=c1oc2ccccc2c(O)c1C(CC(O)c1ccc(-c2ccc(Br)cc2)cc1)c1ccccc1` (stereo unspecified), “inactive”.
On the same count and under the same terms, as for `CCCCC(CC)COC(=O)c1ccc(C(=O)OCC(CC)CCCC)c(C(=O)OCC(CC)CCCC)c1` (stereo unspecified), the entry is “inactive”.

Another assay in a line: qHTS assay to test for compound auto fluorescence at 460 nm (blue) in HEK293 cell free culture (AID 720681). Particulars: cell-free medium, autofluorescence 405/460 nm (blue); series mostly up to 91.3 µM. An outline of the steps: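 Compounds were added to cell-free DMEM with 10% FBS and fluorescence read directly. The blue channel used 405 nm excitation and 460 nm emission, with triamterene as the reference fluorophore.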
Take `O=C1C=CC(=O)C=C1`: the result was inactive.
Turning to `C=CCc1ccc2c(c1)OCO2`, the call was inactive.
For the compound `CCCCOCCOP(=O)(OCCOCCCC)OCCOCCCC`, the compound was called inactive.
For `N[C@@H](Cc1ccc(N(CCCl)CCCl)cc1)C(=O)O`, the compound was classed as inactive.
Consider `CCC(=O)O[C@H]1CC[C@H]2[C@@H]3CCC4=CC(=O)CC[C@]4(C)[C@H]3CC[C@]12C`, for which the compound was classed as inactive.
On to `CCOC(=S)S`, for which the compound was called inactive.
As to `Nn1cnnc1`, the call was inactive.
As for `c1ccc(N=Nc2ccccc2)cc1`, the result was inactive.
On the same count and under the same terms, with `COc1ccc(C=O)cc1` the entry was “inactive”.
For the compound `ClC1C(Cl)C(Cl)C(Cl)C(Cl)C1Cl` (stereo unspecified), the compound was called inactive.
As for `c1ccc(NNc2ccccc2)cc1`, the outcome was inactive.
Regarding `C[C@]12CCC(=O)C(O)=C1CC[C@@H]1[C@@H]2CC[C@]2(C)C(=O)CC[C@@H]12`, the compound was classed as inactive.
Turning to `CCN(CC)N=O`, the outcome was inactive.
With `CCCCN(CCCC)N=O`, the outcome was inactive.
On the same count and under the same terms, as for `C=CCN(CC=C)C(=O)C(Cl)Cl`, the entry is “inactive”; as for `O=C(O)C(F)(F)C(F)(F)C(F)(F)C(F)(F)C(F)(F)C(F)(F)C(F)(F)F`, “inactive”; as for `CCOP(=S)(OCC)O/N=C(\C#N)c1ccccc1`, “inactive”.
As for `Nc1ccc(Cl)c(Cl)c1`, the compound was called inactive.
The same measure, in the same setting: as for `N#CCCCl`, the entry is “inactive”.
For `O=[N+]([O-])c1cccc2ccccc12`, the compound was called inactive.
Take `CCN(CC)C(=O)SCc1ccc(Cl)cc1`: the compound was classed as inactive.
Turning to `COP(=O)(OC)OC`, the compound was classed as inactive.
For `Nc1ccc(-c2ccccc2)cc1`, the result was inactive.
Consider `O=[N+]([O-])c1ccc(O)c([N+](=O)[O-])c1`, for which the result was inactive.
Take `CN(C)C(=O)Nc1ccc(Cl)cc1`: the call was inactive.
On the same count and under the same terms, with `Oc1cc(Cl)ccc1Oc1ccc(Cl)cc1Cl` the entry was “inactive”.
For `Nc1ccc(Cl)cc1N`, the outcome was inactive.
The same measure, in the same setting: as for `COP(=S)(OC)Oc1cc(Cl)c(Cl)cc1Cl`, the entry is “inactive”; as for `CC(C)C(=O)OCC(C)(C)C(OC(=O)C(C)C)C(C)C` (stereo unspecified), “inactive”; as for `C#C[C@]1(O)CC[C@H]2[C@@H]3CCC4=CC(=O)CC[C@]4(C)[C@H]3CC[C@@]21C`, “inactive”.
Same read-out and setting: with `NNC(N)=S` the entry was “inactive”; with `Oc1c(Cl)c(Cl)c(Cl)c(Cl)c1Cl`, “inactive”; with `CCCCCCOC(=O)c1ccccc1C(=O)OCCCCCC`, “inactive”.
Consider `Cc1cc(Cl)ccc1OCCCC(=O)O`, for which the compound was called inactive.
Turning to `CC(C)N(C(=O)SCC(Cl)=C(Cl)Cl)C(C)C`, the call was inactive.
Same read-out and setting: with `O=c1oc2ccccc2c(O)c1C(CC(O)c1ccc(-c2ccc(Br)cc2)cc1)c1ccccc1` (stereo unspecified) the entry was “inactive”; with `CCCCC(CC)COC(=O)c1ccc(C(=O)OCC(CC)CCCC)c(C(=O)OCC(CC)CCCC)c1` (stereo unspecified), “inactive”.
